Bioassay records deposited in PubChem by National Center for Advancing Translational Sciences (NCATS).
Only some compounds are listed: those with a hit (about 9.2% of all), similar ones and a draw of the others.
ELG1 genotox: inducers of genotoxicity in HEK293T ELG1-luciferase cells. HEK293T ELG1-luciferase reporter, luminescence, 16 h. AID 504466. Potency, µM (top dose mostly 46 µM), for the others: at the top dose activity change, positive = activation, hits mostly activators. 1.3% of 330,000 active; note: % of control where 0% means no effect; nearly all actives have a fitted effect of over 60% in size
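Step 1: seed 2,000 HEK293T ELG1-luciferase cells per well. Step 2: add compound or DMSO, incubate 16 hr at 37 °C. Step 3: ONE-Glo, 30 min at room temperature, read luminescence.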
FLuc modulator: inhibits or activates purified firefly luciferase, miR-21 counter-screen; P08659; purified FLuc, Km substrates, luminescence inhibition; Potency, µM (doses to about 57.5 µM), inactives show at the top dose activity change, negative = inhibition, actives largely listed as inhibitors; 6.9% of 360,000 active;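 note: plate controls were vehicle for no effect and reference inhibitor for full effect; nearly all actives have a fitted effect of over 55% in size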
Target sequence (P08659 whole entry, looked up): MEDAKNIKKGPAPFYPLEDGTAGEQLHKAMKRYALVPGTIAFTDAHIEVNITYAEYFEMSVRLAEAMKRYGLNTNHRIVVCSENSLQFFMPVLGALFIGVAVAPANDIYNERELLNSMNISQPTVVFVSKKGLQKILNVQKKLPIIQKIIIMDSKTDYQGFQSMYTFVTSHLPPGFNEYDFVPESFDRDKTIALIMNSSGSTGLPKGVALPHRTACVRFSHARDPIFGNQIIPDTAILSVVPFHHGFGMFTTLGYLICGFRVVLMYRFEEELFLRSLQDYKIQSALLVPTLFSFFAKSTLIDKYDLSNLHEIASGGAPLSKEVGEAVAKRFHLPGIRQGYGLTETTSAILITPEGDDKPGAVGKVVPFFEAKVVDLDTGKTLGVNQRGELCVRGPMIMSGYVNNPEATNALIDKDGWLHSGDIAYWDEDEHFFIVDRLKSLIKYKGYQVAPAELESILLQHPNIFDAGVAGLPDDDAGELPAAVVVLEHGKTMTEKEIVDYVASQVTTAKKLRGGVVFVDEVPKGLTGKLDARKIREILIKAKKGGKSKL
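Purified P. pyralis luciferase (10nM final) with 10uM D-luciferin and 10uM ATP (Km levels) in 50mM Tris acetate pH 7.5, 10mM Mg acetate, 0.01% Tween-20, 0.05% BSA; qHTS 6-point titration, ~60 µM downward; luminescence read.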
NPC1 prom act: activators of NPC1 promoter. 2.4% of 320,000 active. Huh7 NPC1 promoter luciferase reporter, 24 h. Potency, µM (series often up to 9.22 µM), for inactives: top-dose activation, usual class: activators. AID 485313; note: % of control where 0% means no effect; nearly all actives have a fitted effect of over 60% in size
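In 1536-well qHTS, Huh7 cells harboring an NPC1 promoter–luciferase construct received compound for 24 h; activation was quantified by luminescence following luciferase reagent addition.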
Rab9 promoter act: activates the Rab9 promoter; Huh7 Rab9 promoter-luciferase reporter, luminescence, 24 h; Potency, µM (top dose mostly 9.22 µM), for the others: at the highest dose activation, negative = inhibition, hits mostly activators; 2.8% of 320,000 active; AID 485297; note: % of control where 0% means no effect; nearly all actives have a fitted effect of over 60% in size
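Promoter activation is measured as luciferase luminescence in Huh7 cells stably transfected with a Rab9 promoter–luciferase construct, following 24 h compound exposure at 37 °C and 10 min reagent incubation at ambient temperature.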
ELG1 DNA repair: blocks ELG1-dependent DNA repair in HEK293T cells; AID 504467; HEK293T ELG1-luciferase reporter, luminescence, 16 h; DNA damage induced by 5-fluorouridine; 2.3% of 330,000 active; Potency, µM (series often up to 46.1 µM), inactives show top-dose activity change, negative = inhibition, actives largely listed as inhibitors; note: % is set by controls: 0 for no effect and ±100 for the full control effect; nearly all actives have a fitted effect of over 55% in size
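DMSO vehicle served as the neutral condition. Each well held 2,000 cells given 5-fluorouridine plus compound; after 16 hr at 37 °C/5% CO2, ONE-Glo was added and luciferase measured 30 min later.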
SMN2 splice up: SMN2 splice variant enhancement; HEK293 SMN2-luciferase splicing reporter, luminescence, 30-36 h; Potency, µM (top dose mostly 46.1 µM), for the others: top-dose activity change, positive = activation, most hits filed as activators; 2.8% of 210,000 active; AID 1458; note: % of control where 0% means no effect; nearly all actives have a fitted effect of over 55% in size
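HEK293 cells carry an SMN2 minigene-luciferase reporter in which exon 7 inclusion puts luciferase in frame. Cells were seeded at 2000 cells/well, attached for 10-12 hours, then exposed to compounds for 30-36 hours at 37C before ONE-Glo luminescence.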
* marks the source's active call; other numbers are inactive results; ? = inconclusive; · = no result shown; [ ] = another dose, or the depositor's remark. Calls come from the whole dose curve; as a rule, active = well fitted curve in the direction sought with a large enough effect; inconclusive = small, poorly fitted or top-dose-only effect, or another doubt; inactive = no such curve, though single readings can be large; an effect the other way counts as inactive or inconclusive. Potency is the fitted concentration of half-maximal effect.

SMILES | ELG1 genotox | FLuc modulator | NPC1 prom act | Rab9 promoter act | ELG1 DNA repair | SMN2 splice up
Cc1ccc(C(=O)Nc2cccc(C(=O)NC3CCCC3)c2)cc1 | -6.7% | 12µM* | ? | ? | -5.2% | ·
CN(C)c1cccc(C(=O)NCC2CCCO2)c1 (stereo not given) | ? | -3.7% | 15.9% | 26.9% | ? | 28.2µM*
CSCC[C@H](NC(=O)Cc1c(C)c2cc3c4c(oc3cc2oc1=O)CCCC4)C(=O)O | 1.9% | 10.7µM* | -0.1% | 0.7% | ? | ·
O=C(c1cc2ccccc2oc1=O)N(Cc1ccco1)C1CCS(=O)(=O)C1 (stereo not given) | 18.4µM* | 15.1µM* | ? | ? | ? | -7.4%
CCOc1cc(/C=N/NC(=O)c2ccc(CN3CCOCC3)cc2)ccc1OC | -4.0% | -11.4% | -7.5% | -3.2% | -7.5% | -11.4%
Cc1oc2c(C)c3oc(=O)c(CC(=O)N[C@@H](CCCNC(N)=O)C(=O)O)c(C)c3cc2c1C | -0.5% | ? | -4.2% | -0.2% | 0.4% | ·
Cc1ccc2c(c1)nnn2C1CCN(S(=O)(=O)c2ccc(C(=O)N(C)C)cc2)CC1 | -4.6% | 2.2% | 0.5% | -1.0% | 18.4µM* | -70.9%
CC1CCCCC12NC(=O)N(CC(=O)Nc1ccc3[nH]c(=O)[nH]c3c1)C2=O (stereo not given) | -2.3% | 2.6% | -2.6% | -3.9% | ? | ·
COc1cc(/C=C2\CCc3ccccc3C2=O)cc(OC)c1OC | 0.3% | ? | 1.3% | -2.0% | ? | -35.2%
O/N=C/c1cn(-c2ccccc2)nc1-c1ccc2c(c1)OCCO2 | 8.6% | ? | 13.2% | 10.4% | ? | 12.5%
CN(C)CCCNc1cc(C(C)(C)C)nc2c(-c3ccccc3)cnn12 | ? | 8.49µM* | 3.55µM* | 3.98µM* | ? | ·
Cc1cccc(NC(=O)C(Cc2ccccc2)n2cccc2)c1C (stereo not given) | · | -4.0% | · | · | · | -17.3%
COc1cccc(-c2cc(C(=O)N3CCN(C(=O)c4ccco4)CC3)on2)c1 | 0.6% | -19.7% | 0.2% | -1.4% | 12.2% | ·
CCn1c(/N=C/c2c[nH]c3ccccc23)nc2ccccc21 | 0.2% | 0.536µM* | 0.0% | -3.3% | 1.8% | ·
COc1ccc(NC(=O)CNc2cc(C)ccc2C)cc1S(=O)(=O)N1CCOCC1 | 1.0% | -1.8% | -3.7% | 0.3% | -14.5% | ·
NS(=O)(=O)c1ccc(NS(=O)(=O)c2ccc(C3CNC(=O)C3)cc2)cc1 (stereo not given) | -0.8% | -0.9% | -0.6% | 2.4% | 8.1% | ·
COc1cccc(NC(=O)CCc2nnc3n(Cc4ccccc4Cl)c(=O)c4ccccc4n23)c1 | · | -1.8% | · | · | · | -8.7%
CN(C)c1ccc(N/C=C/C(=O)c2ccc(F)cc2)cc1 | 2.06µM* | 0.477µM* | 3.16µM* | 2.51µM* | ? | 10µM*
CCOc1ccc(CCNC(=O)Cn2nnc(-c3ccc(C(F)(F)F)cc3)n2)cc1OCC | · | -1.6% | · | · | · | -7.0%
COc1ccc(-c2nnc(SCC(=O)/C(C#N)=C(\C)N)o2)cc1 | 1.03µM* | 0.953µM* | 0.708µM* | 25.6% | ? | 4.47µM*
CN1c2ccccc2C(C)(C)C12C=Nc1c(ccc3ccccc13)O2 (stereo not given) | -1.6% | 15.1µM* | -3.4% | 8.0% | ? | -41.5%
COc1cccc(/C=C/C(=O)c2ccc3c(c2)OCCO3)c1OC | ? | 0.757µM* | 3.16µM* | ? | ? | ·
COc1ccc2c(c1)c1c(c(=O)n(-c3ccc(C)cc3)c(=O)n1CC(=O)N1CCCC1)n2C | · | 4.7% | · | · | · | ·
CCCCC(=O)Nc1ccc(C(=O)NNC(=O)c2ccc(C)c(Br)c2)cc1 | ? | 2.1% | -0.5% | -1.9% | 15.8% | ·
Cc1cccc2nc(C(=O)Nc3cccc(C(=O)NC4CC4)c3)cn12 | 10.7% | 2.39µM* | ? | 3.16µM* | ? | ·
SMILES | ELG1 genotox | FLuc modulator | NPC1 prom act | Rab9 promoter act | ELG1 DNA repair | SMN2 splice up
CCOc1ccc2nc(NC(=O)CS(=O)(=O)c3ccc(C)cc3)sc2c1 | 12.6% | 21.3µM* | 6.0% | 0.6% | -6.8% | 9.0%
CCOC(=O)C1=C(C)NC(C)=C(C(=O)OCC)C1C(=O)OCC(=O)N1CCc2ccccc21 | 18.4µM* | 1.3% | 3.8% | 8.6% | ? | -3.9%
COCCn1c(C)cc(C(=O)COC(=O)C23CC4CC(CC(O)(C4)C2)C3)c1C | ? | 1.51µM* | 0.355µM* | 0.355µM* | ? | ?
c1cncc(-c2noc(-c3cccc4ccccc34)n2)c1 | 8.2µM* | 7.57µM* | 16.2% | ? | ? | 7.7%
CCOc1ccc(S(=O)(=O)Nc2cccc(-c3ccc(N4CCCCCC4)nn3)c2)cc1 | ? | 8.49µM* | 3.4% | 0.3% | ? | ·
N/C(=N\OC(=O)c1cccc(Cl)c1)c1ccccn1 | ? | 0.601µM* | 3.16µM* | 3.16µM* | ? | 14.1µM*
CCOc1cc(C(=O)NCC(c2ccc(N(C)C)cc2)N2CCOCC2)cc(OCC)c1OCC (stereo not given) | · | 1.8% | · | · | · | ·
CC1(C)Oc2ccc3ccc(=O)oc3c2/C(=C/NCCN/C=C2\C(=O)C(C)(C)Oc3ccc4ccc(=O)oc4c32)C1=O | -2.7% | -0.3% | 2.0% | 3.7% | 8.2µM* | 10.6%
O=C(c1ccncc1)N1CCN(S(=O)(=O)c2ccc(OC(F)(F)F)cc2)CC1 | -0.5% | · | · | · | ? | ·
O=C(NCc1cccc(Cl)c1)c1cnn2c1NC(c1ccco1)CC2C(F)(F)F (stereo not given) | -11.8% | 3.2% | -6.2% | -0.3% | ? | -3.9%
CC(C)CCn1c(/C=C/c2ccccc2)nc2ccccc21 | · | 4.26µM* | · | · | · | ?
C/C(=N\Nc1ccc2nncn2n1)c1ccccn1 | ? | -12.5% | -14.3% | -27.3% | 1.16µM* | ·
O=C(NCCN1CCOCC1)c1cc(-c2ccccc2Cl)on1 | 9.3% | ? | -1.9% | -7.9% | ? | ·
CCCCNc1ncnc2c1cnn2-c1ccc(C)cc1C | 14.3% | -19.5% | -0.7% | -7.4% | -0.6% | -27.9%
COc1ccc(C(=O)COC(=O)c2ccccn2)cc1OC | 1.9% | -9.9% | -1.7% | -2.4% | ? | ·
COc1cccc(NC(=O)c2ccc[n+](C)c2)c1 | -1.9% | 6.9% | -4.5% | -6.2% | -8.1% | ·
CC(C)c1cnc2c(c1SCC(=O)c1ccc(Cl)cc1)c(=O)n(C)c(=O)n2C | · | -8.1% | · | · | · | ·
CCOc1ccc(/C=C2\CCc3ccccc3C2=O)cc1 | ? | 0.301µM* | 2.82µM* | 1.12µM* | ? | ·
Cc1cc2oc(C(=O)Nc3cccnc3)c(C)c2cc1C | 13µM* | ? | ? | ? | ? | -12.7%
COC(=O)Cc1c(C)nc2nc(-c3ccc(OC)cc3)[nH]n2c1=O | ? | 15.1µM* | 12.1% | 1.5% | 18.5% | -9.5%
O=C(Cn1c(=O)oc2cc(S(=O)(=O)NCc3ccccc3)ccc21)Nc1cccc(F)c1 | · | -11.7% | · | · | · | -2.2%
Cc1ccc(SCC(=O)Nc2ccc(-c3nnc(-c4ccco4)o3)cc2)cc1 | ? | 3.1% | 2.51µM* | 3.55µM* | ? | ?
